# Laboratory results as given in PubChem BioAssay (NCATS).
# A number with no mark means an inactive call.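 Rule for the calls: active = compounds whose dose series gives a full or clear partial fitted curve of increased nuclear translocation; inconclusive = weak partial curve or effect only at the top dose; inactive = no dose-dependent translocation response.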
# Target: Glucocorticoid receptor (Homo sapiens) (UniProt P04150)
# Assay: GR-GFP Redistribution (AID 450)
# Conditions: U2OS GR-GFP nuclear translocation, laser cytometry, 2 h; series mostly up to 20.6 µM
# Potency is the fitted concentration of half-maximal effect.
# Glucocorticoid receptor (Homo sapiens), sequence (P04150 whole entry, looked up): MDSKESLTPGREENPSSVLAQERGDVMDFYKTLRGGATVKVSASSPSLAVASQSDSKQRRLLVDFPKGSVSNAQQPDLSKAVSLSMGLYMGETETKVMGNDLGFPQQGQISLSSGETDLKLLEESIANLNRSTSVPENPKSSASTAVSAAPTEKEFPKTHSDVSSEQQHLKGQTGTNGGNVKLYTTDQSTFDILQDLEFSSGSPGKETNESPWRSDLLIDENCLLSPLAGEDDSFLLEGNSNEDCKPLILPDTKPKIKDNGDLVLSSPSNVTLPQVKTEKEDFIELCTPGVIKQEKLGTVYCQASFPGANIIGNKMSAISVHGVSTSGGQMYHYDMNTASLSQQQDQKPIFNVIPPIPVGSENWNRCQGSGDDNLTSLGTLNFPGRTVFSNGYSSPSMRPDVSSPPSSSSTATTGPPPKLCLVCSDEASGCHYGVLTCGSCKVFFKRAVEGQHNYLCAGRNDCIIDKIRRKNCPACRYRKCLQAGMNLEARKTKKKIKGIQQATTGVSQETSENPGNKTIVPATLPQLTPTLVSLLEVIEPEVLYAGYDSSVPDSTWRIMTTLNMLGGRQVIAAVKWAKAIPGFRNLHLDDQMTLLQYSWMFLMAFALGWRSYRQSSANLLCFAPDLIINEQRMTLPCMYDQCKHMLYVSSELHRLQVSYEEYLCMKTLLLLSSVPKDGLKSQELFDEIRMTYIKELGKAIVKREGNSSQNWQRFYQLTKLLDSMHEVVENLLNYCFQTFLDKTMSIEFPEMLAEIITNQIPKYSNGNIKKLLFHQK
row,SMILES,Potency [µM]
1,CSc1nc2[nH]c3c(c2c2nnnn12)CCCC3,> 20.6
2,COc1ccccc1NC(=O)C1=C(C)NC(SCC(=O)c2ccc(C)cc2)=C(C#N)C1c1ccco1 (stereo not given),> 20.6
3,Oc1ccc(Br)cc1-c1cc(-c2ccccc2F)[nH]n1,> 20.6
4,NC(Cc1ccc(Oc2ccc(O)cc2)cc1)C(=O)O (stereo not given),> 20.6
5,CC(C)(C)c1cccc(/C=N/O)c1O,> 20.6
6,COC(=O)c1ccc(Oc2nc3ccccc3n3c(C)nnc23)cc1,> 20.6
7,CCCCC(=O)C1CCN(Cc2ccccc2)CC1,> 20.6
8,Cn1c(Cl)cnc1C1CC(=O)c2cc(Cl)ccc2O1 (stereo not given),> 20.6
9,COC(=O)c1cc(=O)n2c(-c3ccc(OC)cc3)csc2n1,> 20.6
10,Cn1c(=O)c2c(nc(NCc3ccco3)n2Cc2ccc(Cl)cc2Cl)n(C)c1=O,> 20.6
11,CCCCCNc1nc(N2CCCC2)c2c(c1C#N)CCN(C)C2,> 20.6
12,CCn1c(SCC(=O)N2CCOCC2)nc2sc3c(c2c1=O)CCCC3,> 20.6
13,COC(=O)c1sc2nc(N3CCCCC3)c3c(c2c1N)CC(C)(C)N(C)C3,> 20.6
14,COc1ccccc1C1(CC(=O)N2CCOCC2)CCOC(C(C)C)C1 (stereo not given),> 20.6
15,CCOC(=O)N1CC=C2C(C#N)=C(N)C(C#N)(C#N)[C@H](c3cccs3)[C@H]2C1,> 20.6
16,O=C(Nc1nc(NC(=O)c2ccco2)n(-c2ccccc2)n1)c1ccccc1,> 20.6
17,CCOC(=O)C1=C(C)NC(SCC(=O)Nc2nc(C)cs2)=C(C#N)C1c1cccs1 (stereo not given),> 20.6
18,CCOC(=O)c1[nH]c2ccc(F)cc2c1N=C(C)N(CC)CC,> 20.6
19,O=c1c2ccccc2[nH]c(=S)n1CCN1CCC(=C(c2ccc(F)cc2)c2ccc(F)cc2)CC1,> 20.6
20,Cn1c(=O)c2c(nc(Br)n2CCSc2nc3ccccc3o2)n(C)c1=O,> 20.6

row,SMILES,Potency [µM]
1,Cc1cc2c(c(=O)n1Cc1ccccn1)C(c1ccc3c(c1)OCO3)C(C#N)=C(N)O2 (stereo not given),> 20.6
2,CCOC(=O)c1[nH]c2ccc(Br)cc2c1NC(=O)CNC,> 20.6
3,CCC12CN3CC(CC)(CN(C1)C3c1c(O)ccc3ccccc13)C2=O (stereo not given),> 20.6
4,CCOC(=O)c1nc(N)c(C(=O)OCC)[nH]1,> 20.6
5,COc1ccc(C2/C(=C(\O)c3ccc4c(c3)OCCO4)C(=O)C(=O)N2CCCN(C)C)cc1 (stereo not given),> 20.6
6,CC(C)Sc1nnc2n(CCc3ccccc3)c(=O)c3c4c(sc3n12)COC(C)(C)C4,> 20.6
7,OCCNc1nc(-c2ccccc2)c2ccccc2n1,> 20.6
8,CNC(=O)CC(C(=O)O)c1ccc(OC(C)C)cc1 (stereo not given),> 20.6
9,Nc1ccc2oc3ncccc3c(=O)c2c1,> 20.6
10,CN=C(c1ccco1)n1c(=S)nc(-c2ccco2)n(C)c1=S,> 20.6
11,COc1cc(OC)cc(C(=O)N2CCC(N3CCCCCC3)CC2)c1,> 20.6
12,Cc1ccc(S(=O)(=O)N2CCC(N3CCCCCC3)CC2)cc1,> 20.6
13,CCCOc1ccc(C(C)=O)cc1CSCCC#N,> 20.6
14,O=C(O)CC(NCc1ccco1)C(=O)OCC1CCCO1 (stereo not given),> 20.6
15,CC(C)(C)NCc1cc2ccccc2[nH]c1=O,> 20.6
16,CCCOc1ccc(Cc2nn[nH]n2)cc1,> 20.6
17,COc1ccc(-c2nc3c(Br)c(N)c(Br)cc3o2)cc1,> 20.6
18,COC(=O)C1=C(C)OC(N)=C(C#N)C1c1ccc(OC)c(OC)c1OC (stereo not given),> 20.6
19,O=C(NCc1ccco1)c1cnn2c(C(F)(F)F)cc(-c3ccco3)nc12,> 20.6
20,Cc1ccc2cc(CN(C(=O)c3ccco3)c3ccccc3C)c(=O)[nH]c2c1,> 20.6
